Measured values reported in PubChem BioAssay.
Activity calls are given as the source filed them. Unless noted, how the calls were made is not given here.

How the values were obtained:
[1] = resazurin metabolic signal in HepG2 cells – cell-based, resazurin fluorescence, 24 h, PK04 Diversity Set, profiling panel (AID 1172); settings: HepG2 viability, higher = more signal
[2] = budding yeast growth changes without added modifier – OD600, strain BY4716, 24 h, basal condition, primary screen (AID 1173); settings: S. cerevisiae BY4716 growth, OD600, 24 h; higher = more signal, called active from +8 up or from −8 down
[3] = viability profiling in MM1S myeloma cells – cell-based, resazurin fluorescence, basal, 24 h, PK04 Diversity Set, profiling panel (AID 1174); settings: higher = more signal, called active from +8 up or from −8 down;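 further: MM1S multiple myeloma cell line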
[4] = molecular target: Dihydroorotate dehydrogenase (quinone), mitochondrial (Plasmodium falciparum (isolate 3D7)) (UniProt Q08210); experiment: inhibition of P. falciparum DHODH – biochemical, C-terminal His tag, absorbance 600 nm, primary screen (AID 1175); settings: PfDHODH enzyme, DCIP absorbance 600 nm; higher = more signal, called active from +8 up or from −8 down;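 further: recombinant parasite enzyme with a five histidine tag at its C terminus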
[5] = inhibition of PAO1 biofilm formation – strain PAO1, LB-PBS medium, absorbance 600 nm, primary screen (AID 1176); settings: P. aeruginosa PAO1 growth/biofilm, A600, 12 h; higher = more signal
[6] = growth modulation of vineyard yeast isolate – strain RM11-1a, OD600, basal, 24 h, primary screen (AID 1177);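 further: cultures grown under basal conditions with no added stressor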; settings: S. cerevisiae RM11-1a growth, OD600, 24 h; higher = more signal, called active from +8 up or from −8 down
[7] = growth of efflux-deficient E. coli DRC39 – strain DRC39, OD650, 24 h, E. coli filamentation inducers, primary screen (AID 1178);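 further: growth measured as culture turbidity by optical density at 650 nm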; settings: E. coli DRC39 acrAB, higher = more signal, called active from +8 up or from −8 down
[8] = growth of efflux-deficient E. coli DRC39 – strain DRC39, OD650, 48 h, E. coli filamentation inducers, primary screen (AID 1179);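 further: screen aims at cell division blockers that make cells filament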; settings: E. coli DRC39 delta-acrAB growth, higher = more signal, called active from +8 up or from −8 down
[9] = viability profiling in RPMI8226 myeloma cells – cell-based, resazurin fluorescence, basal, 24 h, PK04 Diversity Set, profiling panel (AID 1180); settings: higher = more signal;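 further: RPMI8826 multiple myeloma cell line at 5000 cells per well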
[10] = molecular target: E3 ubiquitin-protein ligase XIAP (Homo sapiens) (UniProt P98170); experiment: small molecules binding XIAP protein – biophysical, small-molecule microarray, fluorescence 635 nm, primary screen (AID 1181); settings: higher = more signal;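 further: score merges 667 nm emission and signal to noise over triplicate slides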
[11] = tested on: XIP peptide (Xip251-270) binding; experiment: XIP fragment 251-270 binding compounds – biochemical, small-molecule microarray, fluorescence 635/667 nm, 0.1 µg/mL protein, primary screen (AID 1182); settings: fluorescent protein binding, 635 nm, higher = more signal, called active from +8 up or from −8 down
XIP peptide (Xip251-270) = experiment: compounds binding XIP fragment 251-270 – biochemical, small-molecule microarray, fluorescence 635/667 nm, 0.5 µg/mL protein, primary screen (AID 1183); settings: fluorescence 635 nm, higher = more signal
[12] = blood-stage malaria parasite viability loss – strain 3D7, DAPI fluorescence, 100 nL, primary screen (AID 1184);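 further: parasites grown inside human red blood cells in medium with human serum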; settings: P. falciparum 3D7 growth, 3 d, higher = more signal
[13] = molecular target: Homeobox protein Hox-A13 (Mus musculus) (UniProt Q62424); experiment: disruptors of Hoxa13 oligonucleotide interaction – biochemical, fluorescence polarization, labeled oligonucleotide, primary screen (AID 1185); settings: Hoxa13:DNA binding, 15 min, higher = more signal, called active from +8 up or from −8 down
Sequence of Homeobox protein Hox-A13 (Mus musculus) (Q62424 whole entry, looked up): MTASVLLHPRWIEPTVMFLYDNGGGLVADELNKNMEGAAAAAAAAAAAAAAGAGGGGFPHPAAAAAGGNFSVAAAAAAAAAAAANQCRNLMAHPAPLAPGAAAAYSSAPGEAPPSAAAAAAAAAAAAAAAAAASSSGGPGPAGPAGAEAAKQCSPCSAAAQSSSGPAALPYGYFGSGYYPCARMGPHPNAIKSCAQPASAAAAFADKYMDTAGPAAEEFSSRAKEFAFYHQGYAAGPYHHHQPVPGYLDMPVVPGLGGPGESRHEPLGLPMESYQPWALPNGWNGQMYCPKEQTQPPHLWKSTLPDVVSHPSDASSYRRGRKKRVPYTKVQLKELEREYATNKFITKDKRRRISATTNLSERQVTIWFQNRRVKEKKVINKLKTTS

Sequence of Dihydroorotate dehydrogenase (quinone), mitochondrial (Plasmodium falciparum (isolate 3D7)) (Q08210 whole entry, looked up): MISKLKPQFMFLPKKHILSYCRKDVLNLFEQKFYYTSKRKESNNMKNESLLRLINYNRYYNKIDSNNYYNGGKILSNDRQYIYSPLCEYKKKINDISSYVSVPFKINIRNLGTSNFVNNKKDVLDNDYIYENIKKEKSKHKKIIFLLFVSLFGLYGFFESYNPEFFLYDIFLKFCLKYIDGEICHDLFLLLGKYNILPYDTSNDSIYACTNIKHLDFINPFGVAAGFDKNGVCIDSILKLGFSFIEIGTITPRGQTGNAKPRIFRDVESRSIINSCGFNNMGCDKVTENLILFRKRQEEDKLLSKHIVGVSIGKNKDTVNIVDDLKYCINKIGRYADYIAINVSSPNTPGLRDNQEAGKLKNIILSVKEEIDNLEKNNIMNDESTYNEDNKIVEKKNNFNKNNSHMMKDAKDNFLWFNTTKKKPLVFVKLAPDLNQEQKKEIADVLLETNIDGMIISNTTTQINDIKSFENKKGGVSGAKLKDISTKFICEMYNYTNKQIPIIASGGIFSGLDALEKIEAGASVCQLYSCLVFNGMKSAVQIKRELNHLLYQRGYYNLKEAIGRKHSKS
Sequence of E3 ubiquitin-protein ligase XIAP (Homo sapiens) (P98170 whole entry, looked up, the tested form may be a part): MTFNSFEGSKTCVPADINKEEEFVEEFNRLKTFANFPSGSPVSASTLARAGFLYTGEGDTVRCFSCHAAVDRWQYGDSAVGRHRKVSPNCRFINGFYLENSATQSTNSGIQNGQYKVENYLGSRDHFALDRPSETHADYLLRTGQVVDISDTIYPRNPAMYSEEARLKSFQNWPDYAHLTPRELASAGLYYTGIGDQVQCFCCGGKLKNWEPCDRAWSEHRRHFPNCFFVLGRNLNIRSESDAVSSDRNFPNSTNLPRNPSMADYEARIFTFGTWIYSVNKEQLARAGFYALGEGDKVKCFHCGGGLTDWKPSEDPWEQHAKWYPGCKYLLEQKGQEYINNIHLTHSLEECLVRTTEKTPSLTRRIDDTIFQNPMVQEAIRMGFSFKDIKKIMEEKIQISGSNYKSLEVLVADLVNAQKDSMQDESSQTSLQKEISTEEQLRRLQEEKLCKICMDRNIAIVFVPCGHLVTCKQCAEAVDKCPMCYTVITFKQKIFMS

Row | Structure (SMILES) | z-score [1] | z-score [2] | z-score [3] | composite z-score [4] | z-score [5] | z-score [6] | z-score [7] | z-score [8] | z-score [9] | composite z-score [10] | composite z-score [11] | composite z-score (XIP peptide (Xip251-270)) | z-score [12] | z-score [13]
1 | COc1ccc(-c2nc3c(c4c2C[C@H](C)OC4)CN(CCC(C)C)CC3)cc1 | -0.182 | -0.827 (inactive) | -0.145 (inactive) | -0.133 (inactive) | 0.262 (inactive) | 0.602 (inactive) | 1.15 (inactive) | 0.479 (inactive) | -0.239 | -0.0559 | 0.731 (inactive) | 0.653 | 0.888 | -5.51 (inactive)
2 | CC(C)(C)N1C(=O)[C@H]2[C@H]3[C@H](O)[C@H](O)CC(=NO[C@@H]4O[C@H](CO)[C@@H](O)[C@H](O)[C@H]4O)[C@@H]3CC[C@H]2C1=O | -0.332 | -0.597 (inactive) | -0.236 (inactive) | 0.0902 (inactive) | 0.0821 (inactive) | -0.471 (inactive) | 0.398 (inactive) | 0.441 (inactive) | -0.449 | 0.144 | 1.16 (inactive) | 0.26 | 2.01 | 0.0059 (inactive)
3 | O=C1[C@H]2[C@H]3[C@H](O)[C@H](O)CC(=NOCc4ccccc4)[C@H]3CC[C@H]2C(=O)N1c1cccc(Oc2ccccc2)c1 | 1.44 | -0.47 (inactive) | 0.968 (inactive) | -0.278 (inactive) | -0.131 (inactive) | -0.0244 (inactive) | 0.416 (inactive) | -0.482 (inactive) | 0.564 | -0.193 | 0.297 (inactive) | 0.723 | -0.835 | -1.3 (inactive)
4 | Cc1ccc(S(=O)(=O)N[C@@H]2COC(=O)[C@H](C)COC(=O)CC=C[C@H]2C)cc1 | 0.285 | 0.773 (inactive) | 0.222 (inactive) | 0.576 (inactive) | -0.601 (inactive) | 1.3 (inactive) | -0.0401 (inactive) | -1.2 (inactive) | 0.242 | -0.13 | -0.396 (inactive) | -0.152 | -0.18 | -0.424 (inactive)
5 | COC(=O)[C@H](C)NC(=O)CCC1CC(OC(=O)NCc2ccc3c(c2)OCO3)CC2(CCCC(COC(=O)NCCOc3ccccc3)O2)O1 (some centres undefined) | 0.658 | -0.565 (inactive) | -0.951 (inactive) | -1.61 (inactive) | 0.875 (inactive) | -1.31 (inactive) | -0.388 (inactive) | -0.915 (inactive) | 0.891 | -0.105 | -0.045 (inactive) | 0.588 | -1.79 | -2.45 (inactive)
6 | C#CCCCON=C1C[C@@H](O)[C@@H](O)[C@@H]2[C@@H]3C(=O)N(CCC(=O)OCC)C(=O)[C@@H]3CC[C@@H]12 | -0.0517 | -0.395 (inactive) | -1.01 (inactive) | 0.175 (inactive) | -0.0485 (inactive) | -0.538 (inactive) | 0.122 (inactive) | 0.529 (inactive) | -0.739 | -0.212 | -0.349 (inactive) | 0.365 | 0.165 | -5.09 (inactive)
7 | CC(C)=NOCc1cccc(-c2cc(-c3ccccc3)no2)c1 | -0.714 | 0.671 (inactive) | -0.862 (inactive) | -0.502 (inactive) | 0.475 (inactive) | -0.39 (inactive) | 1.19 (inactive) | -1.41 (inactive) | -0.975 | -0.288 | 1.13 (inactive) | 0.326 | 2.06 | 0.515 (inactive)
8 | CCc1cc2c(nc1CC)CCN(CCC(C)=NOC(C)CN1CCCc3nc(C)c(C)cc31)C2 (centres undefined) | -0.644 | -0.822 (inactive) | -0.845 (inactive) | 0.244 (inactive) | 0.429 (inactive) | -0.173 (inactive) | 0.278 (inactive) | -1.71 (inactive) | -0.615 | 1.13 | 1.36 (inactive) | 0.561 | 0.74 | -9.89 (active)
9 | COc1ccc(O[C@H]2C=C[C@@H](c3ccccc3)O[C@@H]2COC(=O)CCC(C)=NOC(C)CN2CCCCc3nc(C)c(C)cc32)cc1 (some centres undefined) | 0.957 | 0.756 (inactive) | 1.1 (inactive) | 0.0159 (inactive) | -0.279 (inactive) | 0.181 (inactive) | 0.825 (inactive) | 0.42 (inactive) | 0.948 | 0.533 | 0.422 (inactive) | -0.674 | -1.34 | -2.19 (inactive)
10 | CO[C@H]1COC(=O)[C@@H]2CCCN2C(=O)CC=C[C@@H](C)[C@H](OC)COC(=O)CC=C[C@@H]1C | 0.233 | -1.16 (inactive) | 0.89 (inactive) | -0.652 (inactive) | 0.696 (inactive) | -2.08 (inactive) | 1.04 (inactive) | 0.375 (inactive) | -0.395 | -0.137 | 0.371 (inactive) | 0.298 | 0.372 | -0.346 (inactive)
11 | O=C1[C@H]2[C@H]3[C@H](O)[C@H](O)CC(=NOCc4ccccc4)[C@H]3CC[C@H]2C(=O)N1C[C@@H]1CCCO1 | 0.648 | 0.243 (inactive) | 0.18 (inactive) | -0.279 (inactive) | 0.696 (inactive) | -0.485 (inactive) | -0.359 (inactive) | -0.103 (inactive) | -0.323 | -0.0773 | -0.344 (inactive) | 0.567 | 0.319 | -1.68 (inactive)
12 | O=C1C[C@@H](O)[C@@H](O)[C@@H]2[C@@H]3C(=O)N(c4cccc(Oc5ccccc5)c4)C(=O)[C@@H]3CC[C@@H]12 | -0.165 | -0.208 (inactive) | 0.207 (inactive) | -0.453 (inactive) | -0.708 (inactive) | -0.25 (inactive) | -0.65 (inactive) | -0.644 (inactive) | -0.0298 | -0.102 | -0.0811 (inactive) | 0.726 | -0.61 | -4.11 (inactive)
13 | CO[C@H]1COC(=O)[C@H](C)COC(=O)CC=C[C@@H](C)[C@H](OC)COC(=O)CC=C[C@@H]1C | -0.194 | -0.754 (inactive) | -0.152 (inactive) | -0.365 (inactive) | -0.167 (inactive) | -0.192 (inactive) | 0.778 (inactive) | 0.804 (inactive) | 0.129 | -0.0117 | 0.159 (inactive) | -0.0452 | 1.7 | 0.149 (inactive)
14 | CCOC(=O)NN=C1C[C@@H](O)[C@@H](O)[C@@H]2[C@@H]3C(=O)N(C(C)(C)C)C(=O)[C@@H]3CC[C@@H]12 | -0.119 | 0.381 (inactive) | -0.387 (inactive) | 0.0062 (inactive) | -0.495 (inactive) | -1.23 (inactive) | -0.654 (inactive) | -0.0961 (inactive) | -0.559 | 0.167 | 0.63 (inactive) | -0.145 | 0.439 | -1.69 (inactive)
15 | CO[C@@H]1COC(=O)CC=C[C@@H](C)COC(=O)[C@H](COCc2ccccc2)NC(=O)CC=C[C@H]1C | -0.466 | -0.591 (inactive) | 0.579 (inactive) | 0.777 (inactive) | -0.969 (inactive) | 0.158 (inactive) | 0.489 (inactive) | -0.0248 (inactive) | 0.783 | 0.122 | 0.0912 (inactive) | -0.453 | -1.02 | -0.119 (inactive)
16 | CCCNC(=O)OC[C@H]1O[C@H](CCON=C2[C@H]3CCn4c(=O)n(-c5ccccc5)c(=O)n4[C@H]3[C@H](O)[C@@H]3O[C@H]23)C=C[C@@H]1Oc1ccc(OC)cc1 | -0.633 | -0.521 (inactive) | -1.52 (inactive) | 0.017 (inactive) | 0.0767 (inactive) | 0.12 (inactive) | 0.621 (inactive) | 1.13 (inactive) | -2.05 | -0.2 | 0.118 (inactive) | 0.592 | -1.01 | -6.53 (inactive)
17 | COc1cccc([C@@H]2Oc3ccc(Br)cc3C(=O)[C@H]2O)c1 | -0.41 | -14.5 (active) | -1.99 (inactive) | -0.071 (inactive) | -0.0782 (inactive) | -0.361 (inactive) | 0.255 (inactive) | 0.139 (inactive) | -1.02 | -0.391 | 2.46 (inactive) | 0.181 | 0.988 | -1.54 (inactive)
18 | CO[C@@H]1COC(=O)CC=C[C@@H](C)[C@H](OC)COC(=O)[C@H](COCc2ccccc2)NC(=O)CC=C[C@H]1C | 0.628 | -1.13 (inactive) | -0.0928 (inactive) | -0.0234 (inactive) | -0.225 (inactive) | -0.47 (inactive) | 0.406 (inactive) | -0.723 (inactive) | 1.35 | 0.17 | 0.025 (inactive) | -0.988 | -0.17 | -1.64 (inactive)
19 | CC(=O)OC[C@H]1O[C@H](CC=NOC[C@@H](C)[C@H](OCc2ccccc2)C(C)C)C=C[C@@H]1OC(C)=O | 0.643 | 0.904 (inactive) | -0.473 (inactive) | -0.298 (inactive) | 0.0738 (inactive) | -0.0321 (inactive) | 0.204 (inactive) | 0.193 (inactive) | 0.692 | -0.0571 | -0.655 (inactive) | -0.303 | -0.46 | -5.81 (inactive)
20 | CC[C@@H](c1ccccc1)n1c(=O)n2n(c1=O)[C@H]1[C@H](O)[C@@H]3O[C@@H]3C(=NOCC=C(C)CCC=C(C)C)[C@H]1CC2 | -0.301 | 0.11 (inactive) | -0.16 (inactive) | 0.0031 (inactive) | -0.261 (inactive) | 1.01 (inactive) | -0.271 (inactive) | -1.98 (inactive) | -0.451 | -0.141 | 0.17 (inactive) | 0.4 | -0.444 | -3.96 (inactive)
21 | CC(CCC(=O)OC[C@H]1O[C@H](C#Cc2ccccc2)C=C[C@@H]1Oc1ccc(C)cc1)=NO[C@@H](C)c1cn([C@H](CO)Cc2ccccc2)nn1 | 0.0474 | 0.542 (inactive) | 0.925 (inactive) | -2.15 (inactive) | -0.786 (inactive) | -0.0398 (inactive) | -0.26 (inactive) | -1.24 (inactive) | 0.911 | -0.338 | 0.692 (inactive) | 0.54 | -1.02 | -2.38 (inactive)
